Results from PMC7862700, “An all-to-all approach to the identification of sequence-specific readers for epigenetic DNA modifications on cytosine”.

Tests used:
Assay in all cases: DAPPL (digital affinity profiling via proximity ligation, sequencing); 10 mM Tris-HCl pH 7.5, 50 mM NaCl, 1 mM DTT, 4% glycerol, room temperature, 30 min; GST-TFs on glutathione beads, 16-mer random dsDNA library, 0.1% formaldehyde crosslink after washing; high values mean tight binding
[1] = target: T1, FLI1 (Homo sapiens, UniProt Q01543 1-452); conditions: protein: recombinant; tags: N-terminal GST; dsDNA, one strand shown
T1 sequence: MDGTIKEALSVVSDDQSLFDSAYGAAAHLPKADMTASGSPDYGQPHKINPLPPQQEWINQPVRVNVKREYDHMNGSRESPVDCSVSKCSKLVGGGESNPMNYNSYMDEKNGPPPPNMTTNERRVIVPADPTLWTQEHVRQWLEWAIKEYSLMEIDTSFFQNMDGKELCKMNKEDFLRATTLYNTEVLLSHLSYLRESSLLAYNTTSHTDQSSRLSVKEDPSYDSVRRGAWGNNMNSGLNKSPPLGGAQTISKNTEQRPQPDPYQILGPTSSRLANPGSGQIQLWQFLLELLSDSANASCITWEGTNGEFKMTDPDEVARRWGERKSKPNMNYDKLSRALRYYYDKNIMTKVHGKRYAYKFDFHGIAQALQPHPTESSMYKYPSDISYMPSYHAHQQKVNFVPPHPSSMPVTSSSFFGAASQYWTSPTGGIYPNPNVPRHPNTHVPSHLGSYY
How it was run: (§1)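 Beads coated with glutathione captured GST-fused human transcription factors that had been expressed in yeast, and the factors were then given DNA barcodes and pooled with a tag-only sample. The pools were incubated with 200 nmole of a random double-stranded 16-mer DNA library in Tris/NaCl/DTT/glycerol buffer for 30 min at room temperature, washed, crosslinked with 0.1% formaldehyde and proximity-ligated with BsaI/T4 ligase at 37 °C for 1 h. PCR amplification and Illumina NextSeq500 sequencing came last. Binding signal is each hexamer's read frequency for a factor divided by its frequency for the tag-only sample.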

[2] = target: T2, ELK1 (Homo sapiens, UniProt P19419 1-428); conditions: protein: recombinant; tags: N-terminal GST; dsDNA, one strand shown
T2 sequence: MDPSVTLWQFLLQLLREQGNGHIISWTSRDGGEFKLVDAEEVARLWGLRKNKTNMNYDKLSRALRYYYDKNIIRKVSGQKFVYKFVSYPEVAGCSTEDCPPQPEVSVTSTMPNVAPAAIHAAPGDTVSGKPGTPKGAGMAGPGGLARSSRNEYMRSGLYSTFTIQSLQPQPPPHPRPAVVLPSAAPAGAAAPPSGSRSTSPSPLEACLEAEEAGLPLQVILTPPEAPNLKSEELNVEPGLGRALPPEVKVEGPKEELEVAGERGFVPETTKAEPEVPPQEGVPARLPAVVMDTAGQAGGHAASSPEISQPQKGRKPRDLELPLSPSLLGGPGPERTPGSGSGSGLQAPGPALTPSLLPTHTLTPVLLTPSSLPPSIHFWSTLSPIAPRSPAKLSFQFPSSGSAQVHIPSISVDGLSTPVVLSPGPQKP
How it was run: as §1

[3] = target: T3, GABPA (Homo sapiens, UniProt Q06546 1-454); conditions: protein: recombinant; tags: N-terminal GST; dsDNA, one strand shown
T3 sequence: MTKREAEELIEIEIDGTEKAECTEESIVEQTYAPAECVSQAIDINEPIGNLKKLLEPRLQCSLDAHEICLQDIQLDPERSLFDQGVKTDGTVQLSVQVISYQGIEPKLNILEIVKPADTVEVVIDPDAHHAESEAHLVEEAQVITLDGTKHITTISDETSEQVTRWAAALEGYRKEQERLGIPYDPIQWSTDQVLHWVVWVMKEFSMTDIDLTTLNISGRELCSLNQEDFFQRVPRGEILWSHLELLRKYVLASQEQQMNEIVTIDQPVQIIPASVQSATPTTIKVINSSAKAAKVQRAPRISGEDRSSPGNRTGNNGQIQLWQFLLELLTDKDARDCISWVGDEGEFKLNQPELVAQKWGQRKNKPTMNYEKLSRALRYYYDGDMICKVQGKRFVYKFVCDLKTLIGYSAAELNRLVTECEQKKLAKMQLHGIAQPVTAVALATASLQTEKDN
How it was run: as §1

[4] = target: T4, ERG (Homo sapiens, UniProt P11308 1-479); conditions: protein: recombinant; tags: N-terminal GST; dsDNA, one strand shown
T4 sequence: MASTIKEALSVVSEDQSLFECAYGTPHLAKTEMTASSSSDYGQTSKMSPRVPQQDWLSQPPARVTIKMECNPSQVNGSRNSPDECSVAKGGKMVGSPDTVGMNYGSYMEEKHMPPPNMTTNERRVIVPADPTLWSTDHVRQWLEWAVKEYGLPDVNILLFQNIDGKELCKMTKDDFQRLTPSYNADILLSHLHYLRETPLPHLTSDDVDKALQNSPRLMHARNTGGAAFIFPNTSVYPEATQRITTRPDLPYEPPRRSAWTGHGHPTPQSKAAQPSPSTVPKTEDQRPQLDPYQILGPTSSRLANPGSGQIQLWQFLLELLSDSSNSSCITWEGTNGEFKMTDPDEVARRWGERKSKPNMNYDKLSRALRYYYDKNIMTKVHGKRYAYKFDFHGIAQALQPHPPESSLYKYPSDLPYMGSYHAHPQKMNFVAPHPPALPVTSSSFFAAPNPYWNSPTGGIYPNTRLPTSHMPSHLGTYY
How it was run: as §1

[5] = target: ELF1 (Homo sapiens, UniProt P32519 1-619); conditions: protein: recombinant; tags: N-terminal GST; dsDNA, one strand shown
How it was run: as §1

[6] = target: T5, EHF (Homo sapiens, UniProt Q9NZC4 1-300); conditions: protein: recombinant; tags: N-terminal GST; dsDNA, one strand shown
T5 sequence: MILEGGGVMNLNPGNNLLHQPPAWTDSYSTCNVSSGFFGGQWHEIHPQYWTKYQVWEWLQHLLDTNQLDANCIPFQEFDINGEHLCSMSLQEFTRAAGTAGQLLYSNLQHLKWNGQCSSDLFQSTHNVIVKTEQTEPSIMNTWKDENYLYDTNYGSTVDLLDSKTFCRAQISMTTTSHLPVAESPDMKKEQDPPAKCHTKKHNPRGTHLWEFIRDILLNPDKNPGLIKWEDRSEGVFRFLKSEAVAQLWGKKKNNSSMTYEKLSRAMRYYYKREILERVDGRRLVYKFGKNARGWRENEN
How it was run: as §1

[7] = target: SPI1 (Homo sapiens, UniProt P17947 1-270); conditions: protein: recombinant; tags: N-terminal GST; dsDNA, one strand shown
How it was run: as §1

[8] = target: SPIB (Homo sapiens, UniProt Q01892 1-262); conditions: protein: recombinant; tags: N-terminal GST; dsDNA, one strand shown
How it was run: as §1

[9] = target: T6, ELK3 (Homo sapiens, UniProt P41970 1-407); conditions: protein: recombinant; tags: N-terminal GST; dsDNA, one strand shown
T6 sequence: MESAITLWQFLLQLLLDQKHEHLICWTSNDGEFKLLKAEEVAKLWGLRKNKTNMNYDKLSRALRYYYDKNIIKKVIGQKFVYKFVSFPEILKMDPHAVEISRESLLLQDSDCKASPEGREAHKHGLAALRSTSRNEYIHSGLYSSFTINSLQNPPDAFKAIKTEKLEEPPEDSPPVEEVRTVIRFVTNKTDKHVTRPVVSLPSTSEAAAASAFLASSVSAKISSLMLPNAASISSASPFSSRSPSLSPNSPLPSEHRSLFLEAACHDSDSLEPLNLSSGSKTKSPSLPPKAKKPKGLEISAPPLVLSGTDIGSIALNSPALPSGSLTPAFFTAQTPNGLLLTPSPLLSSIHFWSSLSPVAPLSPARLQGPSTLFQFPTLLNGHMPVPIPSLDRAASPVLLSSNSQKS
How it was run: as §1

[10] = target: T7, FEV (Homo sapiens, UniProt Q99581 1-238); conditions: protein: recombinant; tags: N-terminal GST; dsDNA, one strand shown
T7 sequence: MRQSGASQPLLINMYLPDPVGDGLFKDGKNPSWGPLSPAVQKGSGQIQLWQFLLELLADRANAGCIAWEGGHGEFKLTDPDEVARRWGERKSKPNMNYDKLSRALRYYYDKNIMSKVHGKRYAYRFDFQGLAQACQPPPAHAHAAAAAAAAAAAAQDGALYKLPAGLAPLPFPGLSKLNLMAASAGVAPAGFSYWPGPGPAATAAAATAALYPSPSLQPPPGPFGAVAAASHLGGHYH
How it was run: as §1

[11] = target: ETV5 (Homo sapiens, UniProt P41161 1-510); conditions: protein: recombinant; tags: N-terminal GST; dsDNA, one strand shown
How it was run: as §1

[12] = target: HSF1 (Homo sapiens, UniProt Q00613 1-529); conditions: protein: recombinant; tags: N-terminal GST; chain copies: 3; dsDNA, one strand shown
How it was run: as §1

[13] = target: T8, SPIC (Homo sapiens, UniProt Q8N5J4 1-248); conditions: protein: recombinant; tags: N-terminal GST; dsDNA, one strand shown
T8 sequence: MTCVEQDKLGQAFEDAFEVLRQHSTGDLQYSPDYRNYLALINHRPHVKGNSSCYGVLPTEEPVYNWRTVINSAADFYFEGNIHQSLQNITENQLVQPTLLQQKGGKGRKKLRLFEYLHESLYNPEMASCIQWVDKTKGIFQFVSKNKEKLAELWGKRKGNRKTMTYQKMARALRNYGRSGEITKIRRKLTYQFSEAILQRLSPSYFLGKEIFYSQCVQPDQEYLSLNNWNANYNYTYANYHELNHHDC
How it was run: as §1

[14] = target: ELF4 (Homo sapiens, UniProt Q99607 1-663); conditions: protein: recombinant; tags: N-terminal GST; dsDNA, one strand shown
How it was run: as §1

[15] = target: T9, ELK4 (Homo sapiens, UniProt P28324-2 1-405); conditions: protein: recombinant; tags: N-terminal GST; dsDNA, one strand shown
T9 sequence: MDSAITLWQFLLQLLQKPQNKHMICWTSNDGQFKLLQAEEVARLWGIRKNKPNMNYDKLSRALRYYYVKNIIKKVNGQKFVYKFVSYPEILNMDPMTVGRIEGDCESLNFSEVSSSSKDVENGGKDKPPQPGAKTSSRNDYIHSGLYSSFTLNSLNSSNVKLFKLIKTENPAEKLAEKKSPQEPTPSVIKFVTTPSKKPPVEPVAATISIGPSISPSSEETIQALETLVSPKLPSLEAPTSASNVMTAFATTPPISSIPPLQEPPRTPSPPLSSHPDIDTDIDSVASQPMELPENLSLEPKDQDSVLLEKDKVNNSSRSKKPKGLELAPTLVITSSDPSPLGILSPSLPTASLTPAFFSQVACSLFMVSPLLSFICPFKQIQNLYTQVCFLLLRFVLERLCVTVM
How it was run: as §1

[16] = target: T10, ETV2 (Homo sapiens, UniProt O00321 1-342); conditions: protein: recombinant; tags: N-terminal GST; dsDNA, one strand shown
T10 sequence: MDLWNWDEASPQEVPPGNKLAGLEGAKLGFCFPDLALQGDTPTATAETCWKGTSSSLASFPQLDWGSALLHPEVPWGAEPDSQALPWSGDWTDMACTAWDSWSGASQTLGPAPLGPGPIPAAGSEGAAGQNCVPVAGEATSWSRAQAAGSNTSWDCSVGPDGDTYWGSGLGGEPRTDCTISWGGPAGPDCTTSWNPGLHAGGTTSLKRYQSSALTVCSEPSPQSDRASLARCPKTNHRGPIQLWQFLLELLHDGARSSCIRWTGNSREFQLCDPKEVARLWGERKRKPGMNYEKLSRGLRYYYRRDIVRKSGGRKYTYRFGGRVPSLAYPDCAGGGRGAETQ
How it was run: as §1

[17] = target: T11, ELF3 (Homo sapiens, UniProt P78545 1-371); conditions: protein: recombinant; tags: N-terminal GST; dsDNA, one strand shown
T11 sequence: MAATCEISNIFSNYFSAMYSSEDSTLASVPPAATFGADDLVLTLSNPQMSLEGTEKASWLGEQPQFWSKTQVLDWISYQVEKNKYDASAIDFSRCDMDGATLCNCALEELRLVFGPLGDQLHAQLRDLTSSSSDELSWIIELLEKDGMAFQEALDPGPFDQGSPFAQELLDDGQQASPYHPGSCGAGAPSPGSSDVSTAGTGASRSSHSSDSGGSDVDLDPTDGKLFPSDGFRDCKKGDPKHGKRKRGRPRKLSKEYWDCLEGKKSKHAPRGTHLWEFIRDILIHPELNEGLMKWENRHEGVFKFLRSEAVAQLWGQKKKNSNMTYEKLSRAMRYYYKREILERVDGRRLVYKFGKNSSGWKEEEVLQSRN
How it was run: as §1

[18] = target: CRX (Homo sapiens, UniProt O43186 1-299); conditions: protein: recombinant; tags: N-terminal GST; dsDNA, one strand shown
How it was run: as §1

[19] = target: ETV1 (Homo sapiens, UniProt P50549 1-477); conditions: protein: recombinant; tags: N-terminal GST; dsDNA, one strand shown
How it was run: as §1

Chain of ETV5 (P41161 whole entry): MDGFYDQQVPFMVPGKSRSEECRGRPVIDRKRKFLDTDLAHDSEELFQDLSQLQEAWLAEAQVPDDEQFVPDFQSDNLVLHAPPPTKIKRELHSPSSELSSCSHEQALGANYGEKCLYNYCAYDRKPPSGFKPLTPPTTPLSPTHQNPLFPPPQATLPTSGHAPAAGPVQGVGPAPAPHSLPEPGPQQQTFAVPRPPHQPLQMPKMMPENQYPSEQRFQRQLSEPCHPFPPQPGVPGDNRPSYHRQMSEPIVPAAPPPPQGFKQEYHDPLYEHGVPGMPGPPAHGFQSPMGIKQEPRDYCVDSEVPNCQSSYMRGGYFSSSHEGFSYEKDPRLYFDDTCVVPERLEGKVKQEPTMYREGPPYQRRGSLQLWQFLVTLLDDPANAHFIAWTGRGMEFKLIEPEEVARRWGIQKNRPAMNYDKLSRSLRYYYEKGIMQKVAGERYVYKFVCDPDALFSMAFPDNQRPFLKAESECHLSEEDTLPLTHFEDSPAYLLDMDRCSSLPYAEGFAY
Chain of SPIB (Q01892 whole entry): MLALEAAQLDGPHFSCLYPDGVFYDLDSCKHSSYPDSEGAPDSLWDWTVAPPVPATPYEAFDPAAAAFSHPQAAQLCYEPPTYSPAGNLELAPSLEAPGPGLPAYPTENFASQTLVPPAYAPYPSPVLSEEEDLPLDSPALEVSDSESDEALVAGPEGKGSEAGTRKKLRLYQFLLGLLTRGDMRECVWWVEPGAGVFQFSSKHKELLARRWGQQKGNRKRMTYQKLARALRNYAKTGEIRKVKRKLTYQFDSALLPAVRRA
Chain of CRX (O43186 whole entry): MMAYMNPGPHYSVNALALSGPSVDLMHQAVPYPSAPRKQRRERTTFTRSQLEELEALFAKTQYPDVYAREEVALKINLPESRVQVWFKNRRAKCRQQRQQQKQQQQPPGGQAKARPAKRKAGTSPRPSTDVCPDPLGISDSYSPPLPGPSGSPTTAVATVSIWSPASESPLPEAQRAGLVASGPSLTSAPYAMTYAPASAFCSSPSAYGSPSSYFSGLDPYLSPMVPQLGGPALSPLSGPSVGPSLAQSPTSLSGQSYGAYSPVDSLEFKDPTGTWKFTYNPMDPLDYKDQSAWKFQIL
Chain of ELF4 (Q99607 whole entry): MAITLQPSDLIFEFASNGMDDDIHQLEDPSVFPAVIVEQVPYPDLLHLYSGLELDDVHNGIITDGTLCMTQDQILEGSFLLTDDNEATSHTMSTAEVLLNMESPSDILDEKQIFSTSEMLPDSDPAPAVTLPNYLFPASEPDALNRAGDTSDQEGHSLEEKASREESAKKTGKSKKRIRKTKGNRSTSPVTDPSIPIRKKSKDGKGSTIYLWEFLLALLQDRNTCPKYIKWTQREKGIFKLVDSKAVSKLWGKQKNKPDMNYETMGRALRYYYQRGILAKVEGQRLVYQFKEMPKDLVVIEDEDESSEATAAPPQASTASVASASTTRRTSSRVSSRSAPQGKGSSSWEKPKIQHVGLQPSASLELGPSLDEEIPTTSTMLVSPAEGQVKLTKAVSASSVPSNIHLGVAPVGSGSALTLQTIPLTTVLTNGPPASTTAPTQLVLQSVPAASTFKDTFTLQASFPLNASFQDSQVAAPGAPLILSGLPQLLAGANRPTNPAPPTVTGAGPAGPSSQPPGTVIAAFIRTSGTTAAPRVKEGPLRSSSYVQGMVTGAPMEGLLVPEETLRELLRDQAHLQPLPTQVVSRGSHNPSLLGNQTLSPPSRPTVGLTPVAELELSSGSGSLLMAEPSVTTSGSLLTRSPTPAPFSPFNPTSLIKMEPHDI
Chain of HSF1 (Q00613 whole entry): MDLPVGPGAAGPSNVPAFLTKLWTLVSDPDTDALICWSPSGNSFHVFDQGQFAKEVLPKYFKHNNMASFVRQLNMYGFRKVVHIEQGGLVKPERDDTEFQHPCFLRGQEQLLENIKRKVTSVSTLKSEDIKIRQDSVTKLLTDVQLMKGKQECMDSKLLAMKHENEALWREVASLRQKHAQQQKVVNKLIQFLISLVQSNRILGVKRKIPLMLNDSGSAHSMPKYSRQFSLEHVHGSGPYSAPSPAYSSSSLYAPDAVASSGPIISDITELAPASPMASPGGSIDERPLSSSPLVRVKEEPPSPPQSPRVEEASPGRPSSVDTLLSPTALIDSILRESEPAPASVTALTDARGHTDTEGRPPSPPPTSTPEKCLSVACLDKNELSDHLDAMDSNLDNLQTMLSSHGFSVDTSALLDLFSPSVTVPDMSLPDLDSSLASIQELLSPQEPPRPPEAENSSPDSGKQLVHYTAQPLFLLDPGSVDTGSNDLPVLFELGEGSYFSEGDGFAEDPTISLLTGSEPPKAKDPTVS
Chain of ELF1 (P32519 whole entry): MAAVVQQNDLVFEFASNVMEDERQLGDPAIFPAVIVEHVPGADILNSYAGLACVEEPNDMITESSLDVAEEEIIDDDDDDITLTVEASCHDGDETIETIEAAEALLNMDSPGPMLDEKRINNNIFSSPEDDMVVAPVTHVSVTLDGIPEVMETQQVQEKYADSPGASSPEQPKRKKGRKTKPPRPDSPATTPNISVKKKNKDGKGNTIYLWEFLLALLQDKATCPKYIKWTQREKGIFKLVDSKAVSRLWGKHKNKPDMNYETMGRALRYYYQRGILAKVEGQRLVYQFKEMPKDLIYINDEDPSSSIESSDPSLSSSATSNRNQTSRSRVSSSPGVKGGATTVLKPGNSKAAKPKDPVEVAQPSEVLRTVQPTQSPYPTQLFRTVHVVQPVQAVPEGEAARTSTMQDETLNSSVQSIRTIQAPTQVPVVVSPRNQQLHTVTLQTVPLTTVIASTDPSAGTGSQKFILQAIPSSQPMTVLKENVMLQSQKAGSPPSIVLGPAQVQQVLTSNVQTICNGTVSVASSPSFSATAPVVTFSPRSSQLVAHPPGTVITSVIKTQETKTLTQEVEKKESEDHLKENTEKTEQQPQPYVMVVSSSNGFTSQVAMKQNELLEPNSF
Chain of ETV1 (P50549 whole entry): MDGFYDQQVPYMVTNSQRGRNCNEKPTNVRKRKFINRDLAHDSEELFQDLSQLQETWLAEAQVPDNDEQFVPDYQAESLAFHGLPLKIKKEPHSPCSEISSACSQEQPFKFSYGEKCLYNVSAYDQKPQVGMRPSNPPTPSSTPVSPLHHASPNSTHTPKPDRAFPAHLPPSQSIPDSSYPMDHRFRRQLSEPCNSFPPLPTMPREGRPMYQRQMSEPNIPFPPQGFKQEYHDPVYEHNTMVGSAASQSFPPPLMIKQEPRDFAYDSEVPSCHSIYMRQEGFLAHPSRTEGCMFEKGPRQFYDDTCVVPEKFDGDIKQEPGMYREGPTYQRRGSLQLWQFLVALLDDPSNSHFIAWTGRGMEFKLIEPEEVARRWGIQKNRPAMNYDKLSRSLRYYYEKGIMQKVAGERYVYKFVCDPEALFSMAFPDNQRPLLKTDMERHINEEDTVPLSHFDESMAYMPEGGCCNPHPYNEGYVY

TGTATG
binding signal [1]: 1.31 fold enrichment (6-mer frequency, TF over GST control)
binding signal [2]: 1.16 fold enrichment (6-mer frequency, TF over GST control)
binding signal [3]: 1.25 fold enrichment (6-mer frequency, TF over GST control)
binding signal [4]: 1.14 fold enrichment (6-mer frequency, TF over GST control)
binding signal [5]: 1.23 fold enrichment (6-mer frequency, TF over GST control)
binding signal [6]: 1.2 fold enrichment (6-mer frequency, TF over GST control)
binding signal [7]: 1.18 fold enrichment (6-mer frequency, TF over GST control)
binding signal [8]: 1.16 fold enrichment (6-mer frequency, TF over GST control)
binding signal [9]: 1.22 fold enrichment (6-mer frequency, TF over GST control)
binding signal [10]: 1.21 fold enrichment (6-mer frequency, TF over GST control)
binding signal [11]: 1.28 fold enrichment (6-mer frequency, TF over GST control)
binding signal [12]: 1.06 fold enrichment (6-mer frequency, TF over GST control)
binding signal [13]: 1.09 fold enrichment (6-mer frequency, TF over GST control)
binding signal [14]: 1.22 fold enrichment (6-mer frequency, TF over GST control)
binding signal [15]: 1.34 fold enrichment (6-mer frequency, TF over GST control)
binding signal [16]: 1.18 fold enrichment (6-mer frequency, TF over GST control)
binding signal [17]: 1.19 fold enrichment (6-mer frequency, TF over GST control)
binding signal [18]: 1.04 fold enrichment (6-mer frequency, TF over GST control)
binding signal [19]: 1.27 fold enrichment (6-mer frequency, TF over GST control)
